The supplement of paper PMC6555819

Columns and labels:
Assay in all cases: PBM binding z-score (relative to random genomic background probes); higher = stronger binding; sequences stand for … in GC…GCGATTGACAGCGTAGAATGAAGG
[1] = tested on: FXR:RXRa (NR concentration 270 nM, RXRa partner concentration 90 nM)
Method in brief: (§1)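 Binding z-scores take random background probes as their reference. They come from custom Agilent 4×180K protein-binding microarrays incubated 1 h with ligand-free nuclear receptor dimers, with antibodies against each partner (one per run) detecting binding. Scanned fluorescence was regression-normalized.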

[2] = tested on: LXRa:RXRa (NR concentration 270 nM, RXRa partner concentration 90 nM)
Method in brief: as §1

[3] = tested on: LXRa homodimer (NR concentration 270 nM)
Method in brief: as §1

[4] = tested on: LXRb:RXRa (NR concentration 270 nM, RXRa partner concentration 90 nM)
Method in brief: as §1

[5] = tested on: LXRb homodimer (NR concentration 270 nM)
Method in brief: as §1

[6] = tested on: PPARa:RXRa (NR concentration 270 nM, RXRa partner concentration 90 nM)
Method in brief: as §1

[7] = tested on: PPARg:RXRa (NR concentration 180 nM, RXRa partner concentration 90 nM)
Method in brief: as §1

[8] = tested on: PPARg:RXRa 270nM:90nM, anti-RXR (NR concentration 270 nM, RXRa partner concentration 90 nM)
Method in brief: as §1

[9] = tested on: PPARg:RXRa 30nM:10nM, anti-RXR (NR concentration 30 nM, RXRa partner concentration 10 nM)
Method in brief: as §1

[10] = tested on: PPARg:RXRa 90nM:30nM, anti-RXR (NR concentration 90 nM, RXRa partner concentration 30 nM)
Method in brief: as §1

[11] = tested on: PPARg:RXRa DBDmut IVT, anti-RXR (DBD mutation: RXRa K156A/R161A, NR concentration 270 nM, RXRa partner concentration 90 nM)
Method in brief: as §1

[12] = tested on: PPARg:RXRa IVT, anti-PPARg (NR concentration 270 nM, RXRa partner concentration 90 nM)
Method in brief: as §1

[13] = tested on: PPARg DBDmut:RXRa IVT, anti-PPARg (DBD mutation: PPARg1 K132A/R137A, NR concentration 270 nM, RXRa partner concentration 90 nM)
Method in brief: as §1

[14] = tested on: PPARg DBDmut IVT, anti-PPARg (DBD mutation: PPARg1 K132A/R137A, NR concentration 270 nM)
Method in brief: as §1

[15] = tested on: PPARg homodimer (NR concentration 180 nM)
Method in brief: as §1

[16] = tested on: PXR:RXRa (NR concentration 270 nM, RXRa partner concentration 90 nM)
Method in brief: as §1

[17] = tested on: PXR homodimer (NR concentration 270 nM)
Method in brief: as §1

[18] = tested on: RARa:RXR (NR concentration 270 nM, RXRa partner concentration 90 nM)
Method in brief: as §1

[19] = tested on: RARa homodimer (NR concentration 270 nM)
Method in brief: as §1

[20] = tested on: RARb:RXRa (NR concentration 270 nM, RXRa partner concentration 90 nM)
Method in brief: as §1

| Sequence | PBM binding z-score [1] | PBM binding z-score [2] | PBM binding z-score [3] | PBM binding z-score [4] | PBM binding z-score [5] | PBM binding z-score [6] | PBM binding z-score [7] | PBM binding z-score [8] | PBM binding z-score [9] | PBM binding z-score [10] | PBM binding z-score [11] | PBM binding z-score [12] | PBM binding z-score [13] | PBM binding z-score [14] | PBM binding z-score [15] | PBM binding z-score [16] | PBM binding z-score [17] | PBM binding z-score [18] | PBM binding z-score [19] | PBM binding z-score [20] |
| --- | --- | --- | --- | --- | --- | --- | --- | --- | --- | --- | --- | --- | --- | --- | --- | --- | --- | --- | --- | --- |
| ATCGAACGGTCGACGAGGTGAGTATACACCGTTT | -0.18 | -0.425 | -0.327 | -0.336 | -0.463 | -0.0739 | 0.937 | -0.158 | -0.0439 | -0.375 | -0.724 | 0.667 | 0.31 | 0.651 | -0.218 | -0.192 | -0.411 | -0.0707 | -0.605 | 0.92 |
| ATCTCTAGGTAACAAGGTCAGTGAAAGAGAGGAC | 1.72 | 1.92 | 0.814 | 1.9 | 1.16 | 3.22 | 3.64 | 3.84 | 1.54 | 3 | 4.43 | 4.75 | 1.63 | 1.14 | 2.4 | 1.98 | 1.12 | 2.3 | 1.5 | 3.07 |
| CAAACTAGGTCACAGAGGTTAAAGTCCGTGCGTA | 5.89 | 5.17 | 3.01 | 4.28 | 0.562 | 6.05 | 9.43 | 7.64 | 5.91 | 7.56 | 8.23 | 9.05 | 7.06 | 4.73 | 2.92 | 4.74 | 3.84 | 4.65 | 1.69 | 4.62 |
| CGTCAAAGTTCACCTAAGGTAACGTAAAGCACGC | 6.94 | 6.74 | 3.99 | 4.24 | 1.27 | 5.11 | 5.63 | 5.75 | 2.48 | 4.52 | 0.554 | 2.63 | 0.556 | 0.77 | 3.35 | 5.29 | 3.14 | 4.17 | 0.893 | 5.21 |
| CCTAGTTGGGCAGGAGGTCACACACCGGATATGA | 2.73 | 2.97 | 1.41 | 2.79 | -0.389 | 3.7 | 3.31 | 4.01 | 1.77 | 3.33 | 0.343 | 2.59 | -0.448 | -0.00376 | 2.16 | 3.77 | 0.916 | 3.7 | 1.59 | 3.15 |
| CCTCGGAGGTCAGAAGGTCAGAGCTGTCCGCTTT | 5.84 | 4.89 | 1.19 | 3.83 | 0.259 | 4.92 | 3.38 | 5.24 | 1.27 | 3.92 | 2.53 | 3.5 | -1.11 | -1.86 | 5.71 | 4.71 | 0.603 | 6.73 | 0.835 | 5.16 |
| TCTAGTTGGTCATGGAGGTCACACACGACGGGTA | 3.61 | 3.7 | 3.33 | 3.3 | 1.23 | 3.9 | 3.39 | 3.95 | 3.27 | 3.52 | 2.58 | 3.96 | 1.39 | 1.01 | 3.56 | 4.8 | 2.15 | 4.97 | 2.88 | 3.77 |
| CGTCCAAGGTCAATGCTAGGCCAGTGAAAGCATT | 6.44 | 4.55 | 0.299 | 3.51 | 0.207 | 4.74 | 3.02 | 4.07 | 1.14 | 2.82 | 2.99 | 3.13 | -0.61 | -0.971 | 2.78 | 3.64 | 0.593 | 4.31 | 0.644 | 4.96 |
| AACGAAAGGTCGACGAGGTGAGTATACACCGTTT | 4.99 | 3.68 | 0.231 | 2.9 | 0.0317 | 4.82 | 3.19 | 3.42 | 1.02 | 2.48 | 0.793 | 1.94 | 0.978 | 0.568 | 1.32 | 2.95 | 0.578 | 3.56 | 0.305 | 3.91 |
| CCTGGCAGGCCAGGGTCACTCAAGCATTTCGCTT | 2.34 | 2.07 | -0.539 | 2.18 | -1.2 | 3.35 | 0.292 | 1.27 | -0.621 | 0.206 | -0.558 | 0.531 | -1.01 | -1.58 | 0.712 | 3.01 | -0.393 | 3.1 | -0.89 | 2.91 |
| CCTACTGTGCCATTCAGAGGTCATTGATCATATG | 2.84 | 4.75 | 6.87 | 4.59 | 1.67 | 3.96 | 1.74 | 2.71 | 0.936 | 1.83 | 3.76 | 3.54 | 0.945 | 0.536 | 2.73 | 4.89 | 2.63 | 4.4 | 1.62 | 3.08 |
| TGAATGACGTTAAAGATCAGGGAACGTGGCGTCG | -0.238 | -0.18 | -0.178 | -0.538 | 0.178 | -0.0143 | 0.989 | 1.26 | 0.931 | 1.28 | -1.13 | 0.0329 | 0.97 | 0.284 | -0.272 | -0.444 | -0.0558 | -0.209 | 0.184 | -0.171 |
| ATCGAATGGTCGTGAGGTGAGTATACAGAAAGGC | 0.132 | -0.131 | -0.134 | -0.373 | -0.124 | -0.301 | 0.654 | -0.486 | -0.0496 | -0.425 | -0.654 | 0.348 | 0.375 | -0.00822 | 0.181 | -0.104 | 0.00681 | 0.113 | 0.259 | 0.464 |
| CCTACTGGGCCATTCAGAGGTTATTGATCATATG | 0.119 | 0.693 | 0.815 | 0.664 | -0.334 | 1.55 | 0.601 | 1.23 | 0.0553 | 0.458 | 4.41 | 3.71 | 0.418 | 0.252 | 0.658 | 0.724 | 0.159 | 0.877 | 0.171 | 0.712 |
